Measurements taken from PubChem BioAssay AID1159580 (chemical genetic matrix, 2015).
Among all 5,500 compounds or so, about 2,000 (36%) were called active. Inconclusive results (about 18%) are left out. Some of the results follow. Values without a mark were called inactive. Rule as the data show it: active = normalized growth mostly below about 0.91 (no sharp cut-off); inconclusive = no clear call, values can overlap the other calls; inactive = mostly above about 0.92.

Assay: chemical genetic growth profiling, strain panel (AID 1159580);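 also: tested at 20 µM; growth read once vehicle control cultures reached saturation at 30 °C; 1 = growth at the plate median or of vehicle wells; lower values mean less growth of the strain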
Settings: growth OD

CC(C(=O)O)c1ccc2c(c1)[nH]c1ccc(Cl)cc12 (configuration not stated)
normalized growth (S. cerevisiae deletion strains, locus YJR075W, strain HOC1, active compounds read low): 1.01 | normalized growth (S. cerevisiae deletion strains, locus YKL009W, strain mrt4, active compounds read low): 0.975 | normalized growth (S. cerevisiae deletion strains, locus YKL068W, active compounds read low): 0.964 | normalized growth (S. cerevisiae deletion strains, locus YKL085W, strain MDH1 (second series), active compounds read low): 0.95 | normalized growth (S. cerevisiae deletion strains, locus YKL085W, strain MDH1, active compounds read low): 0.95 | normalized growth (S. cerevisiae deletion strains, locus YKL160W, strain elf1, active compounds read low): 0.941 | normalized growth (S. cerevisiae deletion strains, locus YKL190W, strain CNB1, active compounds read low): 1.01 | normalized growth (S. cerevisiae deletion strains, locus YKR001C, strain vps1, active compounds read low): 0.937 | normalized growth (S. cerevisiae deletion strains, locus YKR026C, strain gcn3, active compounds read low): 0.983 | normalized growth (S. cerevisiae deletion strains, locus YKR091W, strain srl3, active compounds read low): 0.988 | normalized growth (S. cerevisiae deletion strains, locus YLL001W, strain dnm1, active compounds read low): 1 | normalized growth (S. cerevisiae deletion strains, locus YLL026W, active compounds read low): 0.978 | normalized growth (S. cerevisiae deletion strains, locus YLL041C, strain sdh2, active compounds read low): 1 | normalized growth (S. cerevisiae deletion strains, locus YLR027C, strain aat2, active compounds read low): 0.992 | normalized growth (S. cerevisiae deletion strains, locus YLR039C, strain RIC1, active compounds read low): 0.977 | normalized growth (S. cerevisiae deletion strains, locus YLR058C, strain SHM2, active compounds read low): 1 | normalized growth (S. cerevisiae deletion strains, locus YLR102C, strain apc9, active compounds read low): 0.991 | normalized growth (S. cerevisiae deletion strains, locus YLR113W, strain HOG1, active compounds read low): 0.248 (active) | normalized growth (S. cerevisiae deletion strains, locus YLR221C, strain rsa3, active compounds read low): 0.986 | normalized growth (S. cerevisiae deletion strains, locus YLR258W, strain gsy2, active compounds read low): 0.976 | normalized growth (S. cerevisiae deletion strains, locus YLR262C, strain YPT6 (second series), active compounds read low): 0.94 | normalized growth (S. cerevisiae deletion strains, locus YLR262C, strain YPT6, active compounds read low): 0.989 | normalized growth (S. cerevisiae deletion strains, locus YLR268W, strain sec22, active compounds read low): 0.992 | normalized growth (S. cerevisiae deletion strains, locus YLR320W, strain mms22, active compounds read low): 0.937 | normalized growth (S. cerevisiae deletion strains, locus YLR330W, strain CHS5, active compounds read low): 0.998 | normalized growth (S. cerevisiae deletion strains, locus YLR342W, strain FKS1 (second series), active compounds read low): 0.987 | normalized growth (S. cerevisiae deletion strains, locus YLR342W, strain FKS1, active compounds read low): 0.966 | normalized growth (S. cerevisiae deletion strains, locus YLR357W, strain rsc2, active compounds read low): 0.923 | normalized growth (S. cerevisiae deletion strains, locus YLR370C, strain arc18, active compounds read low): 0.972 | normalized growth (S. cerevisiae deletion strains, locus YLR371W, strain rom2, active compounds read low): 0.984 | normalized growth (S. cerevisiae deletion strains, locus YLR384C, strain iki3, active compounds read low): 0.964 | normalized growth (S. cerevisiae deletion strains, locus YLR418C, strain cdc73, active compounds read low): 0.962 | normalized growth (S. cerevisiae deletion strains, locus YML016C, strain PPZ1, active compounds read low): 1.01 | normalized growth (S. cerevisiae deletion strains, locus YML032C, strain rad52, active compounds read low): 0.965 | normalized growth (S. cerevisiae deletion strains, locus YML120C, strain ndi1, active compounds read low): 0.985 | normalized growth (S. cerevisiae deletion strains, locus YML124C, strain tub3, active compounds read low): 0.981 | normalized growth (S. cerevisiae deletion strains, locus YMR058W, strain fet3, active compounds read low): 1 | normalized growth (S. cerevisiae deletion strains, locus YMR078C, strain ctf18, active compounds read low): 0.983 | normalized growth (S. cerevisiae deletion strains, locus YMR125W, strain sto1, active compounds read low): 0.969 | normalized growth (S. cerevisiae deletion strains, locus YMR129W, active compounds read low): 0.995 | normalized growth (S. cerevisiae deletion strains, locus YMR205C, strain PFK2, active compounds read low): 0.962 | normalized growth (S. cerevisiae deletion strains, locus YMR223W, strain ubp8, active compounds read low): 0.975 | normalized growth (S. cerevisiae deletion strains, locus YMR231W, strain pep5, active compounds read low): 0.957 | normalized growth (S. cerevisiae deletion strains, locus YMR263W, strain SAP30, active compounds read low): 1.02 | normalized growth (S. cerevisiae deletion strains, locus YMR307W, strain GAS1, active compounds read low): 0.996 | normalized growth (S. cerevisiae deletion strains, locus YNL067W, strain RPL9B, active compounds read low): 1.03 | normalized growth (S. cerevisiae deletion strains, locus YNL071W, strain lat1, active compounds read low): 0.982 | normalized growth (S. cerevisiae deletion strains, locus YNL128W, strain TEP1, active compounds read low): 1 | normalized growth (S. cerevisiae deletion strains, locus YNL153C, strain GIM3, active compounds read low): 1.03 | normalized growth (S. cerevisiae deletion strains, locus YNL183C, strain NPR1, active compounds read low): 0.507 (active) | normalized growth (S. cerevisiae deletion strains, locus YNL209W, strain ssb2, active compounds read low): 0.988 | normalized growth (S. cerevisiae deletion strains, locus YNL233W, strain BNI4, active compounds read low): 1.02 | normalized growth (S. cerevisiae deletion strains, locus YNL248C, strain rpa49, active compounds read low): 0.963 | normalized growth (S. cerevisiae deletion strains, locus YNL250W, strain rad50, active compounds read low): 0.885 (active) | normalized growth (S. cerevisiae deletion strains, locus YNL271C, strain bni1, active compounds read low): 0.942 | normalized growth (S. cerevisiae deletion strains, locus YNL298W, strain CLA4, active compounds read low): 0.91 | normalized growth (S. cerevisiae deletion strains, locus YNL307C, strain MCK1, active compounds read low): 0.963 | normalized growth (S. cerevisiae deletion strains, locus YNL322C, strain KRE1 (second series), active compounds read low): 0.895 (active) | normalized growth (S. cerevisiae deletion strains, locus YNL322C, strain KRE1, active compounds read low): 1.01 | normalized growth (S. cerevisiae deletion strains, locus YNR049C, strain mso1, active compounds read low): 0.988 | normalized growth (S. cerevisiae deletion strains, locus YNR052C, strain pop2, active compounds read low): 0.97 | normalized growth (S. cerevisiae deletion strains, locus YOL006C, strain TOP1, active compounds read low): 1.07 | normalized growth (S. cerevisiae deletion strains, locus YOL012C, strain htz1): 0.756 | normalized growth (S. cerevisiae deletion strains, locus YOL147C, strain pex11, active compounds read low): 0.974 | normalized growth (S. cerevisiae deletion strains, locus YOR001W, strain rrp6, active compounds read low): 1 | normalized growth (S. cerevisiae deletion strains, locus YOR061W, strain CKA2, active compounds read low): 1 | normalized growth (S. cerevisiae deletion strains, locus YOR069W, strain VPS5, active compounds read low): 1.01 | normalized growth (S. cerevisiae deletion strains, locus YOR070C, strain gyp1, active compounds read low): 0.981 | normalized growth (S. cerevisiae deletion strains, locus YOR080W, strain dia2, active compounds read low): 1 | normalized growth (S. cerevisiae deletion strains, locus YOR083W, strain WHI5, active compounds read low): 0.898 | normalized growth (S. cerevisiae deletion strains, locus YOR106W, strain vam3, active compounds read low): 0.925 | normalized growth (S. cerevisiae deletion strains, locus YOR136W, strain idh2, active compounds read low): 0.963 | normalized growth (S. cerevisiae deletion strains, locus YOR144C, strain elg1, active compounds read low): 0.98 | normalized growth (S. cerevisiae deletion strains, locus YOR184W, strain ser1, active compounds read low): 0.986 | normalized growth (S. cerevisiae deletion strains, locus YOR231W, strain MKK1, active compounds read low): 0.212 (active) | normalized growth (S. cerevisiae deletion strains, locus YOR265W, strain rbl2, active compounds read low): 0.993 | normalized growth (S. cerevisiae deletion strains, locus YOR270C, strain vph1, active compounds read low): 0.999 | normalized growth (S. cerevisiae deletion strains, locus YOR290C, strain snf2, active compounds read low): 0.95 | normalized growth (S. cerevisiae deletion strains, locus YOR316C, strain cot1, active compounds read low): 0.989 | normalized growth (S. cerevisiae deletion strains, locus YPL051W, strain arl3, active compounds read low): 0.953 | normalized growth (S. cerevisiae deletion strains, locus YPL055C, strain LGE1, active compounds read low): 1.04 | normalized growth (S. cerevisiae deletion strains, locus YPL078C, strain atp4, active compounds read low): 0.946 | normalized growth (S. cerevisiae deletion strains, locus YPL106C, strain sse1, active compounds read low): 0.938 | normalized growth (S. cerevisiae deletion strains, locus YPL240C, strain hsp82, active compounds read low): 1 | normalized growth (S. cerevisiae deletion strains, locus YPL241C, strain CIN2, active compounds read low): 1.01 | normalized growth (S. cerevisiae deletion strains, locus YPL256C, strain CLN2, active compounds read low): 0.238 (active) | normalized growth (S. cerevisiae deletion strains, locus YPR119W, strain clb2, active compounds read low): 0.993 | normalized growth (S. cerevisiae deletion strains, locus YPR141C, strain kar3, active compounds read low): 0.967 | normalized growth (S. cerevisiae deletion strains, locus YPR163C, strain tif3, active compounds read low): 0.981 | normalized growth (S. cerevisiae deletion strains, locus YPR167C, strain met16, active compounds read low): 0.995 | normalized growth (S. cerevisiae deletion strains, strain wtn01, active compounds read low): 0.998 | normalized growth (S. cerevisiae strains, strain wild type, active compounds read low): 0.995
